Values joined by “and” are separate entries in the source; they are usually repeats but may differ in a detail not shown here. Equal values may be shown once. The campaign covered roughly 300,000 compounds. About 37,000 (12%) were called active. The list comes from a sample in which actives are over-represented; it also holds similar structures and randomly drawn compounds. Unmarked numbers belong to inactive results. No stated cut-off is given here; in the data, active means max response mostly above about 13% (no sharp cut-off); inactive means mostly below about 14%.
Assay: Cycloheximide Counterscreen for Small Molecule Inhibitors of Shiga Toxin; further: read at 38.3 µM for the half of the compounds with a filed dose; 0% is about no effect
Settings: cell reporter, cycloheximide protein synthesis inhibition counterscreen; stronger effect = higher value

| SMILES | max response |
| --- | --- |
| COc1ccc(SCCN2CCN(CC(C)C)CCC2=O)cc1 | 4.3% and 7.92% |
| CCC(Cc1ccccc1)NC(=O)C1CCCCC1 (stereo not drawn) | 5.22% |
| Nc1c(C(=O)c2cccs2)sc2nsc(SCCN3CCCCC3)c12 | 24.4% (active) |
| CCCC(=O)n1nc(-c2ccccc2)nc1N | -1.34% |
| CCNc1ccc(C(=O)OCC(=O)N2c3ccccc3NC(=O)C2(C)C)cc1[N+](=O)[O-] | -4.72% |
| CCCS(=O)(=O)N1CCN=C1SCc1cccc(F)c1 | -1.71% |
| O=C(CN1CCc2cc3c(cc2C1)OCCCO3)Nc1ccccc1 | 5.97% |
| Cc1ccc(-c2nn(C(C)(C)C)c3ncnc(N)c23)cc1 | -0.92% |
| CC(C)c1cc(C(N)=O)c(NC(=O)c2cccc(COc3ccc(Br)cc3)c2)s1 | 142% (active) |
| COC(=O)CCc1sc(Nc2ccc(Br)cc2)nc1-c1ccc(OC)cc1 | 11.1% |
| Cc1ccc(C(=O)Nc2sc(Cc3ccc4c(c3)OCO4)c(C)c2C(N)=O)cc1 | -4.2% |
| Cn1c(-c2ccco2)nc2cc3ccccc3cc21 | 16.7% (active) |
| CN(C)c1nnnn1-c1ccc(Cl)cc1 | -4.44% |
| O=C(Nc1cccc(Cl)c1)OCc1ccccn1 | 26.4% |
| COc1ccc(C(=O)NCCSc2ccccc2C)cc1 | 46% (active) |
| Cc1cc(OCCOc2cccc3cccnc23)c(C)cc1Cl | 2.3% |
| CCN(CC)C(=O)C(=O)c1cn(CC(=O)NCc2ccc3c(c2)OCO3)c2ccccc12 | -2.04% |
| Cc1nnc(NC(=O)C(c2ccccc2)c2ccccc2)s1 | -6.29% |
| CC(C)(C)Nc1c(N)c(=O)oc2ccccc12 | -1.31% |
| CCCOc1ccc(/C=N/NC(=O)C2CC2)c(OCCC)c1 | 1.32% |
| O=C(C1CCCO1)N(c1ccc(F)cc1)C1C=CS(=O)(=O)C1 (stereo not drawn) | -9.85% |
| O=C(CN1CCCCCC1)Nc1ccc(Br)cc1Br | 15.8% |
| Cc1ccc(S(=O)(=O)Nc2nc(N)n(-c3ccccc3)n2)cc1 | -2.82% |
| O=C(COc1ccc(Cl)cc1)Nc1ccc2oc(=O)ccc2c1 | -3.63% |

| SMILES | max response |
| --- | --- |
| CC(Oc1ccccc1)C(=O)Nc1c2c(nn1-c1ccccc1)CS(=O)C2 (stereo not drawn) | -2.14% |
| COc1ccc(C(=O)Nc2cc(C)c(NC(=O)c3ccccc3OC)cn2)cc1 | 9.29% |
| COc1ccc(S(=O)(=O)N2CCN(c3ncnc4c(-c5ccccc5)nsc34)CC2)cc1 | -2.92% |
| CCOc1ccc(CN2CCN(CCCc3ccccc3)C(CCO)C2)cc1 (stereo not drawn) | -3% |
| CC(C)N1CCC(N2CCN(Cc3cccnc3)CC2CCO)CC1 (stereo not drawn) | -0.86% |
| O=C(/C=C/c1cccs1)c1cc(Cl)ccc1OC(=O)N1CCOCC1 | 23.9% (active) |
| Cc1nc2nc(C)c(NS(=O)(=O)c3ccc(C(C)(C)C)cc3)c(=O)n2[nH]1 | 1.21% |
| CCO[C@H]1OC(C(=O)N2CCN(Cc3ccccc3)CC2)=C[C@@H](c2cn(C(C)=O)c3ccccc23)[C@@H]1CCCO | -1.61% |
| COC(=O)c1ccc(NC(=O)C(C)N2C(=O)c3ccccc3C2=O)cc1 (stereo not drawn) | -1.97% |
| Cc1ccsc1C(=O)N/N=C/c1ccc([N+](=O)[O-])cc1 | 55% (active) |
| O=C(Nc1ccccc1)N1CCN(C2c3ccccc3-c3ccccc32)CC1 | -0.816% |
| CC1(C)Cc2c(cnn2-c2cccc(F)c2)C(NC(=O)c2cc[n+]([O-])cc2)C1 (stereo not drawn) | -3.06% |
| Oc1c(Br)cccc1/C=N/Nc1c(F)c(F)c(F)c(F)c1F | 6.05% |
| COc1ccccc1N1CCN(C(=O)CCS(=O)(=O)c2ccc3c(c2)NC(=O)C(C)S3)CC1 (stereo not drawn) | 18.6% |
| COc1ccccc1-c1nc(C#N)c(N2CCC(C(N)=O)CC2)o1 | -3.17% |
| Cc1ccc(CC2(O)CCN(CCOc3ccc(O)cc3)CC2)cc1 | 4.37% |
| Cc1ccc(NC(=O)CN(C)CC(=O)Nc2cccc(F)c2)cc1[N+](=O)[O-] | -3.93% |
| COC(=O)CCSc1cc([N+](=O)[O-])cc2c1c(C1OCCS1)nn2-c1ccccc1 (stereo not drawn) | -3.43% |
| Cc1cc(C)nc(-n2ncc3c2CC(c2ccc(C(C)C)cc2)CC3=O)n1 (stereo not drawn) | 3.79% |
| Cc1ccc(-c2csc(NC(=O)c3cccs3)n2)cc1 | 60.5% (active) |
| Cc1ccccc1C(=O)Nc1ccccc1Sc1ccccc1 | -2.65% |
| COc1ccc(C(=O)Nc2ccc(-n3nncc3C(C)(C)C)cc2)cc1 | 48% (active) |
| Cc1ccc(C)c(S(=O)(=O)N2CCN(C(=O)Nc3ccccc3)CC2)c1 | -1.4% |
| O=C(NCc1ccccn1)c1cc(Br)ccc1Cl | 17.7% |

| SMILES | max response |
| --- | --- |
| CCc1cccc(CC)c1NC(=O)COc1ccccc1C(=O)c1cc(C#N)c(=O)n(C2CCCCC2)c1 | 5.88% |
| OCCNCc1cccc(OCc2ccccc2Cl)c1 | -3.04% |
| O=C(Nc1ncc([N+](=O)[O-])s1)C1COc2ccccc2O1 (stereo not drawn) | 49.4% (active) |
| COc1ccc(NC(=O)c2c(SC)nsc2SC)cc1 | -1.45% |
| CCCOc1ccc(Cn2ccnc2)cc1[N+](=O)[O-] | 6.93% |
| Cc1cc(C(=O)COC(=O)c2cccs2)c(C)n1-c1c(C)n(C)n(-c2ccccc2)c1=O | 16.4% |
| O=C(NCc1ccccc1)C1=C[C@@H](c2ccc(C(F)(F)F)cc2)C[C@@H](OCc2ccc(CO)cc2)O1 | 6.43% |
| CC(C)c1ccc(C(=O)OC2CCOC2=O)cc1 (stereo not drawn) | 6.8% |
| Oc1cccc(/C=N/Nc2ccc(Cl)nn2)c1O | 43.2% (active) |
| N#Cc1ccccc1S(=O)(=O)N1CCN(C(=O)c2cc(-c3ccccc3)nn2-c2ccccc2)CC1 | -0.928% |
| CCn1c(=N)c(C(=O)NCCCOC)cc2c(=O)n3cccc(C)c3nc21 | -3.15% |
| COc1ccc(C(C[N+](=O)[O-])n2nc(C)cc2C)cc1 (stereo not drawn) | -0.331% |
| O=C(CSc1nccc(=O)[nH]1)Nc1ccc(N2CCOCC2)c(Cl)c1 | -2.31% |
| CCOC(=O)c1c(C)[nH]c(C(=O)NCCN2CCOCC2)c1C | -3.76% |
| COC(=O)c1nc(NC(=O)c2ccc(F)cc2)n[nH]1 | -1.65% |
| CCN(CC)N=Nc1cccc(NC(C)=O)c1 | 15.1% (active) |
| O=C(c1cn2ccccc2n1)N1CCc2c([nH]c3ccccc23)C1c1ccccn1 (stereo not drawn) | 3.01% |
| O=C1OC(/C=C/c2ccccc2)=NC/1=C/c1ccco1 | -1.15% |
| CCCc1cc(C(=O)Nc2ccc(C(=O)OC)cc2)cs1 | 18.2% (active) |
| O=C(Nc1nncs1)c1ccccc1NS(=O)(=O)c1cccs1 | 2.77% |
| O=C(c1cccc(N2CCCC2=O)c1)N1CCOCC1 | -1.05% |
| Cc1ccccc1NC(=O)c1cc(S(=O)(=O)Nc2cccc(C(=O)O)c2)ccc1Cl | -4.93% |
| CC1(C(=O)N/N=C/c2cc3c(cc2Br)OCO3)CC1(Br)Br (stereo not drawn) | 4.29% |
| CCc1cc(=O)oc2c(C)c(OCC(=O)N3CC[C@@]4(O)CCCC[C@H]4C3)ccc12 | -0.987% |

| SMILES | max response |
| --- | --- |
| O=C1CCC(=O)N1c1ccc(NCCc2ccccc2F)c([N+](=O)[O-])c1 | 21.6% (active) |
| Fc1cc(F)c2nc(Nc3nc4c(F)cccc4s3)sc2c1 | 13.2% (active) |
| CCC(NC(=O)C1CCCC1)c1ccc(C)cc1 (stereo not drawn) | -1.61% |
| CCOC(=O)C1=C(C)NC(=S)NC1c1cccs1 (stereo not drawn) | -2.57% |
| COc1ccc(-c2nnc(SC(C)C#N)o2)cc1 (stereo not drawn) | 27.2% |
| CCC(CC)c1nnc(NC(=O)c2nn(C)c(=O)c3ccccc23)s1 | -3.83% |
| Cc1ccc(CNC(=O)CSc2nnc3c(n2)[nH]c2ccc(F)cc23)cc1 | -7.47% |
| CCc1ccc(CN(C)Cc2nc(Cc3ccccc3)no2)nc1 | 0.562% |
| Cc1cccc(NC(=O)/C(=C\c2ccco2)NC(=O)c2ccccc2)c1 | 11.3% |
| Brc1ccc(-c2noc(-c3ccccc3)n2)o1 | 60.7% (active) |
| O=c1c(Cl)c(NCc2ccc(F)cc2Cl)cnn1C12CC3CC(CC(C3)C1)C2 | -2.73% |
| Cc1ccc(NC(=O)CSCC(=O)NC2CCCCC2)cc1 | 1.06% |
| CCC1=Nc2cc(C(=O)NCCCN3CCOCC3)ccc2Sc2ccc(Br)cc21 | -2.78% |
| CCOC(=O)C1Sc2[nH]c(=O)sc2C(c2ccc(Cl)cc2)C1C(=O)OCC (stereo not drawn) | -1.02% |
| Cc1ccnc(NC(=O)c2ccco2)n1 | 10.2% |
| Cc1ccc(NC(=O)O/N=C/c2cccc([N+](=O)[O-])c2)cc1 | 40.6% (active) |
| CCN(CC(=O)Nc1ccccc1OC)C(=O)Cn1cnc2ccccc2c1=O | 1.69% |
| CCCCCc1c(C)nc(N2CCN(Cc3ccc4c(c3)OCO4)CC2)[nH]c1=O | -0.993% |
| COc1ccc(CNC(=O)COc2cccnc2[N+](=O)[O-])cc1 | -2.66% |
| CCOC(=O)N1CCN(Cc2nnc(-c3ccccc3Cl)o2)CC1 | -1.64% |
| COc1ccc2[nH]c(C(=O)Nc3ccccc3Cl)cc2c1 | 36.2% (active) |

Source: PubChem BioAssay AID2314 (National Center for Advancing Translational Sciences (NCATS), 2010)
